Values without a mark were called inactive. Calls come from the whole dose curve; as a rule, active = well fitted curve in the direction sought with a large enough effect; inactive = no such curve, though single readings can be large or run the other way.
Target: Alpha-galactosidase (Coffea arabica) (UniProt Q42656)
Assay: Counterscreen for Glucocerebrosidase Inhibitors: qHTS Assay for Coffee Bean alpha-Galactosidase at pH 5.9 (AID 998);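 note: plate controls were uninhibited enzyme for no effect and no-enzyme basal signal for full effect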
Conditions: coffee bean alpha-galactosidase enzyme assay; series mostly up to 76.9 µM; activity, negative = inhibition: at the top concentration
In short: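 In 50 mM citric acid pH 5.9 with 0.005% Tween-20, coffee bean enzyme hydrolyses 80 uM 4-MU alpha-D-galactopyranoside over 20 min at RT. Activity is normalized to controls; AC50 comes from Hill-modelled concentration-response data.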

Sequence of Alpha-galactosidase (Coffea arabica) (Q42656 whole entry, looked up): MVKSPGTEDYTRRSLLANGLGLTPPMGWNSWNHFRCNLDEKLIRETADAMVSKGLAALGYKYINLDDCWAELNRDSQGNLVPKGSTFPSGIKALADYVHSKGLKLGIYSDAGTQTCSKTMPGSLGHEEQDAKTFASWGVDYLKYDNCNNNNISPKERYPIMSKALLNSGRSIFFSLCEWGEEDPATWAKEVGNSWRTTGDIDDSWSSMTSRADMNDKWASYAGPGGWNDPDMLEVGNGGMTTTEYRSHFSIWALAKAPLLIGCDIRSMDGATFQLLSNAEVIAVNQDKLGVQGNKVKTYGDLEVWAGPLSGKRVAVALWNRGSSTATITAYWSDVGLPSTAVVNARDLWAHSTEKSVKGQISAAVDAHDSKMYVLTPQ

Structure (SMILES)	activity, negative = inhibition
Fc1ccc([C@@H]2CCNC[C@H]2COc2ccc3c(c2)OCO3)cc1	-3.4%
Nc1nc2c(ncn2COCCO)c(=O)[nH]1	1.73%
CN(C)CCC=C1c2ccccc2C=Cc2ccccc21	-4.3%
CCOC(=O)N1CCC(=C2c3ccc(Cl)cc3CCc3cccnc32)CC1	-1.36%
CCN(CC)CCNC(=O)c1cc(Cl)c(N)cc1OC	0.841%
Clc1ccc(C(c2ccccc2Cl)C(Cl)Cl)cc1 (stereo not drawn)	-3.39%
CN(Cc1cnc2nc(N)nc(N)c2n1)c1ccc(C(=O)N[C@@H](CCC(=O)O)C(=O)O)cc1	-1.75%
NNCCc1ccccc1	-2.41%
Cc1ccc(S(=O)(=O)NC(=O)NN2CCCCCC2)cc1	-1.21%
O=C1c2c(O)ccc(O)c2C(=O)c2c(NCCNCCO)ccc(NCCNCCO)c21	-0.938%
Cc1nc2n(c(=O)c1CCN1CCC(c3noc4cc(F)ccc34)CC1)CCCC2	-1.24%
CC1(C)NC(=O)N(c2ccc([N+](=O)[O-])c(C(F)(F)F)c2)C1=O	-0.355%
Cc1oncc1C(=O)Nc1ccc(C(F)(F)F)cc1	-1.38%
